From PubChem BioAssay (EPA / NIEHS)
The source made the active and inactive calls. Rule for the calls: active = hit-call score of the fitted dose curve at least 0.9, where 1 is the maximum; inactive = score below 0.9.

Read-out: matrix metalloproteinase-10 (MMP10), MMP10 (gene 4319)
Assay: LTEA_HepaRG_MMP10: Life Technologies and Expression Analysis (LTEA) Assay for matrix metalloproteinase-10 (MMP10) using HepaRG (AID 2283517)
Details: mRNA level, 48 h; actives raise or lower the signal
In short: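 In differentiated HepaRG cultures kept in 0.5% DMSO, test chemicals act for 48 h over an eight-point range with a top dose of 100 uM. Expression is then quantified by TaqMan RT-PCR against ACTB, GAPDH and POLR2A.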

SMILES	outcome	AC50
CCCCCCCC(=O)OC	inactive	–
O=C(O)CN(CC(=O)O)CC(=O)O	inactive	–
O=[Si]=O	inactive	–
COc1ccc(OC(F)(F)F)cc1CN[C@H]1CCCN[C@H]1c1ccccc1	–	75.8 µM (active)
Cc1ccc(-c2cc(C(F)(F)F)nn2-c2ccc(S(N)(=O)=O)cc2)cc1	inactive	–
CCCCCCCCCCCCCCCCO	inactive	–
O=C1NC(=O)C(c2ccccc2)(c2ccccc2)N1	inactive	–
CC(=O)O	inactive	–
